Compounds with a hit are over-represented: about 19% of the library has one in this group of screens.
Giardia kill – Small Molecules that selectively kill Giardia lamblia: qHTS. Giardia lamblia trophozoite viability. activity change, % at 7.66 µM, hits read low. 340,000 compounds, 0.15% hits; in the data active means activity change below about -80%; inconclusive means between about -30% and that limit;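 further: parasites exposed to compound for two days anaerobically before the ATP read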
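Viability, read as ATP luminescence: trophozoites at 100 cells/well, compound added, 48 hrs anaerobic at 37 deg C, then 15-30 min room-temperature development before reading.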
DT40 TDP1 CPT – qHTS for Inhibitors of human tyrosyl-DNA phosphodiesterase 1 (TDP1): qHTS in cells in presence of CPT. chicken DT40 Tdp1-/-;hTDP1 cells + 20 nM CPT, ATP luminescence, 48 h. Potency, µM (doses to about 46.2 µM), without a hit: top-dose activity change, negative = growth inhibition, hits mostly inhibitors. 420,000 compounds, 12% hits; further: potency means the concentration at half of the fitted maximal effect; nearly all actives have a fitted effect of over 55% in size
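Chicken DT40 Tdp1-/- cells stably complemented with human TDP1 were seeded at 400 cells/well in medium containing 20 nM camptothecin, exposed to pin-transferred compounds, and grown at 37 °C for at least 48 hr. Viability was read as ATP luminescence.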
ELG1 repair inh – qHTS screen for small molecules that inhibit ELG1-dependent DNA repair in human embryonic kidney (HEK293T) cells expressing luciferase-tagged ELG1 | HEK293T ELG1-luciferase reporter, luminescence, 16 h; DNA damage induced by 5-fluorouridine | Potency, µM (series often up to 46.1 µM), for the others: at the highest dose activity change, negative = inhibition, usual class: inhibitors | 330,000 compounds, 2.3% hits; further: potency means the concentration at half of the fitted maximal effect; nearly all actives have a fitted effect of over 55% in size
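Step one: seed 2,000 cells per well. Step two: pin-transfer compound or DMSO alongside 5-fluorouridine. Step three: incubate 16 hr, 37 °C, 5% CO2. Step four: add ONE-Glo, wait 30 min, read luminescence.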
TDP1 cell noCPT – qHTS for Inhibitors of human tyrosyl-DNA phosphodiesterase 1 (TDP1): qHTS in cells in absence of CPT | DT40 Tdp1-/- hTDP1 cells, no CPT, ATP luminescence, 48 h | 420,000 compounds, 15% hits | Potency, µM (series often up to 46.2 µM), without a hit: at the top dose activity change, negative = growth inhibition, usual class: inhibitors; further: potency means the concentration at half of the fitted maximal effect; nearly all actives have a fitted effect of over 55% in size
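Chicken DT40 Tdp1-/- cells complemented with human TDP1, screened without camptothecin (DMSO vehicle only), 400 cells/well. Compounds pin-transferred, cells incubated at 37 °C for at least 48 hr. Growth read as ATP-dependent luminescence (CellTiter-Glo, 30 min at RT).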
TDP1 block – qHTS Assay for Inhibitors of Tyrosyl-DNA Phosphodiesterase (TDP1) | recombinant TDP1, AlphaScreen DNA substrate cleavage | Potency, µM (top dose mostly 130 µM), for the others: top-dose activity change, negative = inhibition, actives largely listed as inhibitors | 350,000 compounds, 0.28% hits | AID 485290, 2010; further: potency means the concentration at half of the fitted maximal effect; nearly all actives have a fitted effect of over 40% in size
Target sequence (Q9NUW8 whole entry, looked up): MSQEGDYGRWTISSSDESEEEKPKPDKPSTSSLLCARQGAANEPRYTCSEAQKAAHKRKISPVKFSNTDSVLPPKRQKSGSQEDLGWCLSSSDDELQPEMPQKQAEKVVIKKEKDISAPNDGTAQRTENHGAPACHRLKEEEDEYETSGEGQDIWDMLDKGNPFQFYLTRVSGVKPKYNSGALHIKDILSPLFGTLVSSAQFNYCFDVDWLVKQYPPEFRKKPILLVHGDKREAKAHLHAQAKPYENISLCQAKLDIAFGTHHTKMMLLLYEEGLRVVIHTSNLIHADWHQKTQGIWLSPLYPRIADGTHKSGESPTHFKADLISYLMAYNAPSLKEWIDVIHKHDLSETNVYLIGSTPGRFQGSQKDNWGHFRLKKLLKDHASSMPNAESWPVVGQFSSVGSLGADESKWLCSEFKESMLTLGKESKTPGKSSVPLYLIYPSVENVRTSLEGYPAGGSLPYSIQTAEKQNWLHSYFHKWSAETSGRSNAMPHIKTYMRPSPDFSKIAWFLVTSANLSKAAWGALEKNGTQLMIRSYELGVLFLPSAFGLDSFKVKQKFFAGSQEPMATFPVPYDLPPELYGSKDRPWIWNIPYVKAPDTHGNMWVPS
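AlphaScreen read-out: signal falls as enzyme removes the 3' tyrosine-FITC from a 5'-biotinylated DNA oligo (15 nM, 5 min, RT). Enzyme was E. coli-made recombinant Tdp1 at 1 nM, exposed to compound for 15 min beforehand; beads 10 ug/ml, 10 min.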
IL1B secr inh – qHTS for Inhibitors of Inflammasome Signaling: IL-1-beta AlphaLISA Primary Screen; THP-1 LPS/ATP IL-1B secretion, AlphaLISA, 16 h; active compounds read low; activity change, % at 57.5 µM; 360,000 compounds, 4.7% hits; in the data active means activity change below about -50%; inconclusive means mostly about -30% to -49%
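THP-1 cells pretreated 1 hr with compounds (up to 57.5 uM final), then stimulated with LPS (250 ng/mL final) plus ATP (1.25 mM final); secreted IL-1B measured by AlphaLISA after 16 hr, decreased signal indicating inhibition.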
* hit, by the source's call; ? = inconclusive; / = not tested or not shown; ! = not active in a repeat; [ ] = remark or other dose. Unless noted, the call rests on the fitted dose curve; in most records, active means well fitted curve in the direction sought with a large enough effect; inconclusive means small, poorly fitted or top-dose-only effect, or another doubt; inactive means no such curve, though single readings can be large; an effect the other way counts as inactive or inconclusive. On the % scale 0 is the no-effect control and ±100 the full control effect.

SMILES	Giardia kill	DT40 TDP1 CPT	ELG1 repair inh	TDP1 cell noCPT	TDP1 block	IL1B secr inh
NC(=O)COc1ccc(-c2noc(COc3ccc(Cl)cc3)n2)cc1	/	-13.3%	/	-12.8%	-2.1%	/
Cc1ccc(C)c(COC(=O)c2cc(S(=O)(=O)N3CCCCC3)ccc2N2CCOCC2)c1	-3.9	?	?	13µM*	0.1%	-9.5
O=C1CCCN1CCC12CC3CC(CC(C3)C1)C2	-9.3	?	-11.6%	20.6µM*	/	77.6
CCc1nnc(NC(=O)CSc2nccn2Cc2ccccc2)s1	/	?	/	20.6µM*	2.7%	/
CCNC(=O)COC(=O)C1C(C(=O)OCC)=C(C)NC(C)=C1C(=O)OCC	-5.8	0.5%	-7.1%	0.1%	1.0%	0.0
COc1ccc(-c2[nH]ncc2CN(C)C(C)c2cccs2)c(F)c1 (centres undefined)	-13.2	16.4µM*	-5.3%	?	2.7%	-9.8
COc1ccc(N2C(=O)CC(N3CCN(c4ccccc4)CC3)C2=O)cc1 (centres undefined)	-12.4	-7.1%	6.1%	19.3%	/	30.6
COc1cccc(C(C)(O)c2nc(-c3cnc4ccccc4c3)cs2)c1 (centres undefined)	/	16.4µM*	/	18.4µM*	/	23.2
COc1ccc(CNC(=O)C(C)n2c(=O)cc(C)c3c(C)nn(-c4ccccc4)c32)cc1 (centres undefined)	/	-26.3%	/	-19.3%	8.4%	/
COc1ccccc1N1CCN(C(=O)c2cc3c(=O)n4cccc(C)c4nc3s2)CC1	30.7	-3.6%	?	?	1.8%	48.2
CCOC(=O)CNC(=O)CN1CCC(c2nc3ccccc3[nH]2)CC1	-1.6	-3.7%	20.2%	-20.2%	-0.2%	4.9
CC(C)(C)c1ccc(-n2ncc3c2CCCC3NC(=O)c2ccco2)cc1 (centres undefined)	/	20.6µM*	/	14.6µM*	/	56.4
CCOc1ccccc1NC(=O)CCCc1ccc(OC)c(C)c1	4.6	?	-14.0%	?	-8.8%	6.8
Cc1ccc2nsnc2c1S(=O)(=O)N(Cc1ccco1)Cc1cc2ccc(C)c(C)c2[nH]c1=O	44.0	6.4%	17.4%	?	1.0%	-1.3
COc1ccc(NC2CCCN(C(=O)c3cccnc3)C2)cc1 (centres undefined)	7.8	1.7%	23.7%	-24.6%	1.8%	5.7
CCc1c(N)nc(N)nc1Nc1ccccc1Cl	-16.7	18.4µM*	/	20.6µM*	/	17.9
Cc1onc(-c2ccccc2)c1-c1ccnn1C(=O)NC(C)C	-26.5	-21.5%	-0.5%	?	-1.2%	-60.3*
CCCc1sc(N/N=C/c2ccccn2)nc1-c1ccc(F)cc1	14.5	4.61µM*	?	4.61µM*	3.9%[56.1 µM]	-100.1*
COc1cc(OC)c(/C=C/c2cc(/C=C/c3c(OC)cc(OC)cc3OC)[n+](C)c3ccccc23)c(OC)c1	/	1.58µM*	/	1.12µM*	/	/
O=C(CC1C(=O)NCCN1Cc1ccc(-c2ccccc2)cc1)NCCOc1cccnc1 (centres undefined)	-7.8	?	?	16.4µM*	6.0%	-2.9

Screening data as filed in PubChem BioAssay.
